These results are taken from PubChem BioAssay AID651815 (National Center for Advancing Translational Sciences (NCATS), 2012).

Out of some 2,100 compounds screened, about 1,100 (52%) were called active. Roughly 29% stayed inconclusive and do not appear here. Calls follow the shape of the dose curve; as a rule, active = well fitted inhibition curve with a large enough effect; inconclusive = small, poorly fitted or top-dose-only effect; inactive = no such curve, though single readings can be large or run the other way. The set was probably picked from earlier hits. The list shows a part of the results.
Potency is read from the fitted curve at half-maximal effect.

In the experiment the target is DNA dC->dU-editing enzyme APOBEC-3F (Homo sapiens) (UniProt Q8IUX4). As to the kind of experiment: qHTS for inhibitors of Vif-A3F interactions: Cherry picks counterscreen. Also: nearly all actives have a fitted effect of over 65% in size. The conditions noted are these: HeLa A3F-eYFP/Vif cells, eYFP fluorescence, 24 h; series mostly up to 46.1 µM. An excerpt: The recent discovery and characterization of host restriction factors, which provide a potent defense to invading retroviruses, has provided new targets for antiviral drug development. APOBEC3G (A3G) and APOBEC3F (A3F) are potent cytidine deaminases that block HIV-1 replication; HIV-1 expresses the Vif protein, which counteracts A3G and A3F by binding to them and inducing their proteasomal degradation. The Vif-A3G and Vif-A3F interactions provide two potential targets for development of small molecules which can interfere with the ability of Vif to degrade A3G or A3F. […] To identify inhibitors that can interfere with Vif mediated degradation of A3G and A3F, we have developed Hela cell lines that stably express A3G or A3F tagged with eYFP at the C-terminal end (A3G-eYFP or A3F-eYFP, respectively) and Vif. In the absence of an inhibitor, Vif induces degradation of A3G-eYFP and A3F-eYFP, and the cells are not fluorescent. In the presence of an inhibitor, it is expected that Vif will be unable to degrade A3G-eYFP and/or A3F-eYFP, resulting in an increase in yellow fluorescence. In this counterscreen assay, Vif A3F was screened against the cherry picks ordered from the MLSMR. NIH Chemical Genomics Center [NCGC] NIH Molecular Libraries Probe Centers Network [MLPCN] MLPCN Grant: MH093245 Assay Submitter (PI): Vinay Pathak, National Cancer Institute
DNA dC->dU-editing enzyme APOBEC-3F (Homo sapiens), sequence (Q8IUX4 whole entry, looked up): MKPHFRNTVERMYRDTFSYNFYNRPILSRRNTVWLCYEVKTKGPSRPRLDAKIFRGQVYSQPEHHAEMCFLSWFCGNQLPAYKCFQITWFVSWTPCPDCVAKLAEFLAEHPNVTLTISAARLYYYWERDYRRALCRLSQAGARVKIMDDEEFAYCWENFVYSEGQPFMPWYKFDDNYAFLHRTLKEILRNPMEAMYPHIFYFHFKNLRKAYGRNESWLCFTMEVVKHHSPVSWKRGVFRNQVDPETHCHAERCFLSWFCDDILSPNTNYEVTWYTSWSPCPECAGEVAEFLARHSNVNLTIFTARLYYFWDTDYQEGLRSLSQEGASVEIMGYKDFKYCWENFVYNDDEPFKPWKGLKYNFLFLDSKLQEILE
A3F-Vif cells were harvested from T225 flask and resuspended in phenol free OPTI-MEM medium with 5% FBS. Then 5 uL of 140,000 cells/mL resuspended cells was dispensed into each well of low base Aurora COC 1,536-well plates (black walled, clear bottom) using a Multidrop Combi dispenser. After overnight culture at 37 deg C with 5% CO2, a total of 23 nL of compounds at 5 selected concentrations from the NPC or positive control (2 mM stock of MG132) in DMSO was transferred to each well of the assay plate using a pintool (Kalypsys, San Diego, CA), and the plates were further incubated at 37 deg C with 5% CO2 for 24 hours. After that, the plates were measured on Acumen Explorer (TTP Lab Tech). The fluorescence was detected by 488 nm/Ex and […].
With `CN1C(=O)/C(=C\c2ccc(N3CCCCC3)o2)C(=O)NC1=S`, the Potency was 17.7 µM (active).
Consider `C=C1C(=O)OC2C1CCC(C)C1(O)C=CC(=O)C21C` (configuration not stated), for which the Potency is 5.59 µM (active).
Under `O=Cc1c(C(=O)O)n(Cc2ccc(Cl)cc2)c2ccccc12` stands 13 µM (active); under `CC(=O)Nc1cccc(-c2ccnc3c2CC(C(=O)NCc2ccco2)O3)c1` (configuration not stated), 4.44 µM (active).
For the compound `O=C1NC(=S)SC1=Cc1ccc(N(CCCl)CCCl)cc1`, the Potency was 17.7 µM (active).
Under `CCC(C)N1C(=O)/C(=C\c2ccc(N3CCCCCC3)cc2)C(=O)NC1=S` (configuration not stated) stands “inactive”; under `CCS(=O)(=O)N1N=C(c2cccc(NS(C)(=O)=O)c2)CC1c1ccccc1` (configuration not stated), 23.1 µM (active).
Under `CCCCn1c(O)c(C(=O)/C=C/c2c[nH]c3ccccc23)c(=O)[nH]c1=O` stands 17.7 µM (active); under `NC(=Nc1ccccc1)NN=Cc1c[nH]c2ccccc12`, 3.14 µM (active); under `CCN(CC)c1ccc(/C=C2\C(=O)NC(=S)N(C)C2=O)o1`, 0.559 µM (active).
Turning to `O=C1NC(=O)N(c2ccc3c(c2)OCO3)C(=O)/C1=C/c1ccc(N2CCCCC2)o1`, the Potency is 20.6 µM (active).
Under `Cc1ccc(N2C(=O)NC(=O)/C(=C\C=C\c3ccco3)C2=O)cc1C` stands 5.8 µM (active); under `Cc1cccc(-n2c(O)c(/C=C/C=Nc3ccccc3)c(=O)[nH]c2=O)c1`, 4.61 µM (active); under `COCCCNC(=O)c1c(NC(=O)c2ccco2)n(Cc2ccccc2)c2nc3ccccc3nc12`, “inactive”.
`Cc1cc(/C=C2\C(=O)NC(=O)N(c3ccc(Br)cc3)C2=O)c(C)n1C`: the Potency result was “inactive”.
Under `COc1ccccc1-n1c(/C=C/c2ccc(O)cc2)nc2ccccc2c1=O` stands “inactive”; under `O=C1NC(=O)N(c2ccc3c(c2)OCO3)C(=O)/C1=C\c1ccc(N2CCCCC2)o1`, 18.4 µM (active).
Under `Cc1c(Cl)cccc1NC(=O)c1oc2ccc(S(=O)(=O)N3CCC4(CC3)OCCO4)cc2c1C` stands 16.4 µM (active).
Then `CCN(CC)c1ccc(/C=C2\C(=O)NC(=S)N(c3ccc(OC)cc3OC)C2=O)o1`, with 23.1 µM (active).
For `N#CC1=C(N)Oc2c(c(=O)sc3ccccc23)C1c1cccnc1` (configuration not stated), the Potency was 3.14 µM (active).
Under `C=CCn1c(O)c(C(C)=Nc2ccc(N(CC)CC)cc2)c(=O)[nH]c1=O` stands 11.2 µM (active).
Then `CC/C(=N\NC(=O)c1ccccc1O)c1c(O)n(Cc2ccccc2)c(=O)[nH]c1=O`, with 18.4 µM (active).
Consider `CN(C)c1ccc(C(=O)c2ccc(N(C)C)cc2)cc1`, for which the Potency is 0.994 µM (active).
Then `CCCCNC(=O)/C(C#N)=c1\s/c(=C\c2ccccc2OC(F)F)c(=O)n1CCCOC`, with 9.2 µM (active); and `Cc1cc(N(CCCl)CCCl)ccc1C=Cc1ccncn1`, with 16.4 µM (active).
Then `COC(=O)C1=C(C)N(Cc2ccco2)C(=O)/C1=C\c1ccc(N(C)C)cc1`, with 6.51 µM (active); and `O=c1[nH]c(CN2CC=C(c3ccccc3)CC2)nc2scc(-c3ccccc3)c12`, with 18.4 µM (active); and `Cc1ccccc1-n1c(/C=C/c2ccc(N(C)C)cc2)nc2ccccc2c1=O`, with 4.11 µM (active).
Take `COc1ccc(-n2cnc3cc(C(=O)N4CCC5(CC4)OCCO5)ccc32)cc1`: the Potency is 17.7 µM (active).
Under `CCOc1ccc(CNC(=O)c2cccc(Nc3nc4ccccc4n4nnnc34)c2)cc1OC` stands 16.4 µM (active); under `CC(=O)O[C@@]12CO[C@@H]1C[C@H](OC1OCC(O)C(O)C1O)[C@@]1(C)C(=O)[C@H](O)C3=C(C)[C@@H](OC(=O)[C@H](O)[C@@H](NC(=O)c4ccccc4)c4ccccc4)C[C@@](O)([C@@H](OC(=O)c4ccccc4)C12)C3(C)C` (some centres not stated), 4.44 µM (active).
As to `CC(C)c1ccc(N2C(=O)NC(=O)/C(=C\C=C\c3ccco3)C2=O)cc1`, the Potency is 17.7 µM (active).
Turning to `COCCCn1c(=O)/c(=C\c2ccccc2OC(F)F)s/c1=C(/C#N)C(=O)NCCOC`, the Potency was 18.4 µM (active).
Under `O=c1[nH]c(=O)n(Cc2ccccc2Cl)c(O)c1/C=C1/C=CC=N1` stands 18.4 µM (active); under `O=[N+]([O-])c1ccc(N2CCOCC2)c2c1no[n+]2[O-]`, 15.8 µM (active); under `CC(C)c1ccc(N2C(=O)NC(=O)/C(=C/C=C/c3ccco3)C2=O)cc1`, 14 µM (active).
Then `CN1C(=O)C(=Cc2ccc(N3CCCCC3)o2)C(=O)N(C)C1=S`, with 3.66 µM (active).
Then `COc1ccc(-c2ccc(OC)c(OC)c2OC)cc1`, with 3.96 µM (active).
For the compound `CN1C(=O)/C(=C/c2ccc(N3CCCCCC3)o2)C(=O)NC1=S`, the Potency was 4.44 µM (active).
With `CN(C)c1ccc(/C=C/C=C2/C(=O)NC(=O)N(c3ccccc3)C2=O)cc1`, the Potency is 23.1 µM (active).
Then `O=C1NC(=O)N(Cc2ccc(F)cc2)C(=O)/C1=C\C=C\c1ccco1`, with 23.1 µM (active); and `Cn1cccc1/C=C1\C(=O)NC(=O)N(Cc2ccccc2Cl)C1=O`, with 13 µM (active).
Take `CC1=CC(=Cc2sc3ccccc3[n+]2C)C=C(C)O1`: the Potency is 10.3 µM (active).
Under `Cc1cccc(-n2c(/C=C/c3ccc([N+](=O)[O-])o3)nc3ccccc3c2=O)c1` stands 8.2 µM (active); under `CN1C(=O)C(=Cc2ccc(N3CCOCC3)o2)C(=O)N(C)C1=O`, 6.51 µM (active).
Take `CN1C(=O)C(=Cc2ccc(N3CCOCC3)o2)C(=O)N(C)C1=S`: the Potency is 8.2 µM (active).
Then `COc1cccc(C2=CC(c3cc(Br)ccc3F)n3nnnc3N2)c1` (configuration not stated), with 1.46 µM (active); and `COc1ccc(-n2c(/C=C/c3ccc(O)c(OC)c3)nc3ccccc3c2=O)cc1`, with 16.4 µM (active).
As to `CCCCn1c(O)c(/C=C2/C=CC=N2)c(=O)[nH]c1=O`, the Potency was 12.5 µM (active).
Under `CN1CCN(c2ccc(/C=C3\C(=O)NC(=S)N(c4cccc(Br)c4)C3=O)o2)CC1` stands 23.1 µM (active).
Then `CN1/C(=C\C=C2C(=O)NC(=O)NC2=O)C(C)(C)c2ccccc21`, with 4.11 µM (active).
Under `CCN(CC)c1ccc2c(cc1=O)[C@@H](NC)CCc1cc(OC)c(OC)c(OC)c1-2` stands 1.4 µM (active); under `Cc1cccc(-n2c(/C=C/c3c(C)[nH]c4ccccc34)nc3ccccc3c2=O)c1`, 18.4 µM (active).
As for `CCN(CC)c1ccc(N=Cc2c(O)n(CCC3=CCCCC3)c(=O)[nH]c2=O)cc1`, the Potency was 16.4 µM (active).
For the compound `Nc1ccc2c3c(cccc13)-c1ccccc1-2`, the Potency is 4.61 µM (active).
Then `CCN(CC)c1ccc(C=C2C(=O)N(C)C(=S)N(C)C2=O)o1`, with 0.314 µM (active).
Regarding `COc1cc(C2C(C#N)=C(N)Oc3cc(O)ccc32)cc(OC)c1OC` (configuration not stated), the Potency is 3.53 µM (active).
Then `CCN(CC)c1ccc(N=Cc2c(O)n(Cc3ccccc3)c(=O)[nH]c2=O)cc1`, with 20.6 µM (active).
Then `Cc1cccc(CN2CCCC(C(=O)c3cccc(OC(C)C)c3)C2)n1` (configuration not stated), with “inactive”; and `O=c1c2ccccc2nc(/C=C/c2ccc([N+](=O)[O-])o2)n1-c1ccc(O)cc1`, with 11.2 µM (active); and `Cc1cc(N2CCCC2)ccc1C=C(C#N)C#N`, with 20.6 µM (active).
Under `CC(=O)OC1C2(CC3N4C(=O)C5(CO)SSC4(CC31O)C(=O)N5C)OC(C)C(C)(C)C2=O` (configuration not stated) stands 3.53 µM (active).
